# From PubChem BioAssay (NCI)
# The panel holds about 83,000 compounds, 20% with a hit somewhere; the sample as a whole holds those more often.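 Each cell line was grown in a 96-well plate and treated with one concentration of compound for 48 hours. Values below 10 were considered active.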 Calls of active or inactive are those of the source.
# Tested on: SW-620 colon
# Experiment: NCI-60 one-dose screen, 48 h (100 = growth as untreated, 0 = no growth, -100 = all killed)
# Details: 10 µM unless noted
row,SMILES,growth
1,CC1=C(C#N)C2=NNCC(c3ccccc3)=NN2C(c2ccccc2)=C1,98% (inactive)
2,COc1c(F)ccc(C(=O)Nc2ccc3nc(NC(=O)C4CCCN(S(=O)(=O)c5cccc(Br)c5)C4)sc3c2)c1F (stereo not drawn),94.5% (inactive)
3,O=c1[nH]c2ccc(Cl)cc2cc1CSc1nccc(-c2ccc(Cl)cc2)n1,73.4% (inactive)
4,O=c1[nH]c(=O)c2c(-c3cc4ccccc4oc3=O)ccnc2[nH]1,98.9% (inactive)
5,COc1cccc(/C=C/c2nc3ccccc3c(=O)n2CC(=O)Nc2ccc(Cl)cc2)c1,68.1% (inactive)
6,COc1ccc2c(c1)c(/C=N/Nc1ccc3ccccc3n1)cn2C,-67.3% (active)
7,COc1c(F)ccc(C(=O)Nc2ccc3nc(NC(=O)C4CCCN(S(=O)(=O)c5ccc(Br)c(F)c5)C4)sc3c2)c1F (stereo not drawn),96.5% (inactive)
8,CCN(CC)c1ccnc(CNCCSC(c2ccccc2)(c2ccccc2)c2ccc(OC)cc2)c1,-66.6% (active)
9,Cc1nc(Nc2ncc(C(=O)Nc3c(C)cccc3Cl)s2)cc(N2CCN(CCCNC(=O)COc3ccc(C4CCC(=O)NC4=O)cc3)CC2)n1 (stereo not drawn),118% (inactive)
10,Cc1cc(=O)oc2cc(OCCCOc3ccc(/C=C/C(=O)Nc4ccccc4N)cc3)ccc12,26.8% (inactive)
11,COc1c(F)ccc(C(=O)Nc2ccc3nc(NC(=O)C4CCCN(S(=O)(=O)c5ccc(C(F)(F)F)cc5)C4)sc3c2)c1F (stereo not drawn),95.1% (inactive)
12,Cc1sc2c(c1C)C(c1ccc(Cl)cc1)=N[C@@H](CC(=O)NCCCCCNC(=O)COc1ccc(C3CCC(=O)NC3=O)cc1)c1nnc(C)n1-2 (stereo partly drawn),23.1% (inactive)
13,COc1ccc(C(=O)/C=C/c2ccc(OCc3ccc(F)cc3)c(OC)c2)cc1OC,7.65% (active)
14,CCCCSc1nc(Nc2ccc(S(N)(=O)=O)cc2)c(C#N)c(-c2ccc(Cl)cc2)n1,37.3% (inactive)
15,CN(C)c1nc(NCCNS(=O)(=O)c2ccc(C3=Nc4c(N)nc(N)nc4NC(c4ccc(F)cc4)C3)cc2)nc(Nc2ccc(F)cc2)n1 (stereo not drawn),39.4% (inactive)
16,Cn1cc(-c2cc3nc(-c4cn(C)c5ncccc45)cc(N)n3n2)c2ccccc21,20.2% (inactive)
17,COc1ccc(-c2ccc(SCC(=O)Nc3ccc(S(N)(=O)=O)cc3Br)nn2)cc1,91.3% (inactive)
18,C#CCOc1cc(N(CC)CC)ccc1C(C(=O)NC(C)(C)C)N(C(=O)C1CCc2cc(F)ccc2O1)c1cc(C)cc(C)c1 (stereo not drawn),36.4% (inactive)
19,Cc1ccc(NC(=O)CN2CCN(c3ncnc4c3cnn4-c3ccccc3)CC2)cc1,99.9% (inactive)
20,O=C(C1=CNC(=S)NC1c1ccc(O)cc1)c1cc2ccccc2oc1=O (stereo not drawn),104% (inactive)

# Tested on: MCF7 breast
# Experiment: as above
# Details: 10 µM unless noted
row,SMILES,growth
1,O=C(O)c1ccc(-c2ccc(/C=N/NC(=O)c3[nH]c4ccc(Br)cc4c3-c3ccccc3)s2)cc1,7.47% (active)
2,N#Cc1c(-c2ccc(Cl)cc2)nc2n[nH]c(-c3ccc(Cl)cc3)c2c1-c1cccs1,44.7% (inactive)
3,O=C(O)c1cccc(-c2ccc(/C=N/NC(=O)c3[nH]c4ccc(Br)cc4c3-c3ccccc3)s2)c1,13.7% (inactive)
4,N#Cc1c(-c2ccc(Br)cc2)nc2n[nH]c(-c3ccc(Br)cc3)c2c1-c1ccc(C(F)(F)F)cc1,5.3% (active)
5,CSc1ccc(C(=O)Nc2ccc3nn(/C(C#N)=C/c4ccccn4)nc3c2)cc1,-78.6% (active)
6,O=C(/C=C/c1ccc(-c2ccccc2)cc1)c1nc2ccccc2n1Cc1ccc(Br)cc1,21.3% (inactive)
7,N#Cc1c(-c2cccc(Cl)c2Cl)cc(-c2ccc3ccccc3c2)[nH]c1=O,52.9% (inactive)
8,Nc1cc2ccccc2c(=O)n1NC(=O)c1ccc(I)cc1,93.2% (inactive)
9,N#Cc1c(-c2ccccc2Cl)cc(-c2c[nH]c3ccccc23)[nH]c1=O,50.9% (inactive)
10,N#Cc1ccc(/C=N/NC(=O)c2[nH]c3ccc(Br)cc3c2-c2ccccc2)o1,7.95% (active)
11,CCOC(=O)C1=C(N)N(c2ccccc2)C2=C(C(=O)CC(C)(C)C2)C1c1ccc(Cl)cc1Cl (stereo not drawn),9.22% (active)
12,CC(C)CCNC(=O)N/C(N)=N/c1nc2ccccc2s1,28.5% (inactive)
13,COc1ccc2cc([C@H](C)C(=O)N/N=C/c3ccc(Br)cc3)ccc2c1,90.7% (inactive)
14,COc1ccc(-c2cc(C(=O)NCc3ccccc3)nn2-c2ccc(S(C)(=O)=O)cc2)cc1OC,95.2% (inactive)
15,N#Cc1c(-c2ccc(Br)cc2)nc2n[nH]c(-c3ccc(Br)cc3)c2c1-c1ccc(F)cc1,78.7% (inactive)
16,CSc1ccc(NC(=O)c2ccc3nn(/C(C#N)=C/c4ccccn4)nc3c2)cc1,-78.6% (active)
17,C=C1CC[C@@H]2[C@]3(C)COC(c4cn(-c5ccccc5)nc4-c4cccc([N+](=O)[O-])c4)O[C@@H]3CC[C@@]2(C)[C@@H]1C/C=C1/C(=O)OC[C@H]1O (stereo partly drawn),2.33% (active)
18,Cc1cc(C)cc(C(=O)Nc2cccc(-c3cn(-c4ccc(S(N)(=O)=O)cc4)nn3)c2)c1,31.5% (inactive)
